The values below come from PubChem BioAssay (NCI).

SMILES strings stand for the structures. About 79,000 compounds went through this panel and 15% of them were active in at least one assay; those are over-represented in the sample as a whole. A number with no mark means an inactive call. Activity calls are given as the source filed them. Cut-off read from the data, not from the text of the source: active = growth inhibition above about 70%; inactive = the rest.

The nature of test [1]: NCI Yeast Anticancer Drug Screen. Data for the rad50 strain (AID 155).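 Note: 0% = growth of vehicle-only cultures of the same strain.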 As to conditions: S. cerevisiae rad50 strain growth inhibition, hits give high values. The method, boiled down: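 Yeast carrying a defined DNA repair defect were exposed to test compounds, and growth was compared with vehicle-treated controls to give percent inhibition.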
Test [2] can be described thus: NCI Yeast Anticancer Drug Screen. Data for the mec2-1 strain (AID 157). As to conditions: S. cerevisiae mec2-1 strain, hits give high values. The method, boiled down:
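Cells of the genetically defined mec2-1 yeast strain are incubated with test compound. Inhibition of growth is calculated against vehicle-treated controls.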

The nature of test [3]: NCI Yeast Anticancer Drug Screen. Data for the sgs1 mgt1 strain (AID 161).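 Note: 0% = growth of cultures given vehicle only.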 As to conditions: S. cerevisiae sgs1 mgt1 strain, hits give high values. The method, boiled down: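 Mutant yeast exposed to compound; growth scored against vehicle-only wells.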
The nature of test [4]: NCI Yeast Anticancer Drug Screen. Data for the cln2 rad14 strain (AID 165).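 Note: 0% = growth equal to vehicle treated cultures.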 The settings on record: S. cerevisiae cln2 rad14 strain, hits give high values. Summed up: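 The screen exposed genetically defined yeast (cln2 rad14) to test compounds and scored growth inhibition relative to vehicle-treated controls.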
Test [5] in a line: NCI Yeast Anticancer Drug Screen. Data for the bub3 strain (AID 167). The settings on record: S. cerevisiae bub3 mutant strain, hits give high values. Summed up: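 Compounds were applied to a genetically altered yeast strain carrying a cell-cycle control defect. Growth inhibition was scored against vehicle-treated controls.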
Test [6] can be described thus: NCI Yeast Anticancer Drug Screen. Data for the mlh1 rad18 strain (AID 175). As to conditions: S. cerevisiae mlh1 rad18 strain growth inhibition, hits give high values. Summed up:
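Compound-treated yeast growth, normalised to vehicle controls. Strain bears defined DNA repair mutations.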

Setting [7] is: at 5.0 µM (retest, dose inferred, filed as 0.5).
[8] abbreviates: at 50.0 µM (retest, dose inferred, filed as 5.0).

Regarding `Nc1ccc2c(c1)S(=O)(=O)c1cc(N)ccc1-2`, the growth inhibition in test [1] (setting [7]) was 22%; in test [1] (setting [8]), 27%; in test [1] (at 50.0 µM), 41.4%; in test [2] (setting [7]) it was 19%; in test [2] (setting [8]), 15%; in test [2] (at 50.0 µM), 18.8%. Further, the growth inhibition in test [3] (setting [7]) is 20%; in test [3] (setting [8]), 19%; in test [3] (at 50.0 µM), -29%; in test [4] (setting [7]), 18%; in test [4] (setting [8]), 25%; in test [4] (at 50.0 µM) it was 5.8%. Further, the growth inhibition in test [5] (setting [7]) is 22%; in test [5] (setting [8]), 27%; in test [5] (at 50.0 µM), -17.8%; in test [6] (setting [7]), 26%; in test [6] (setting [8]), 25%; in test [6] (at 50.0 µM) it was -43.8%.
As for `COc1ccc(/C=C(/NC(=O)c2ccccc2)C(=O)Nc2ccccc2)cc1OC`, the growth inhibition in test [1] (setting [7]) is -13%; in test [1] (setting [8]), -6%; in test [1] (at 50.0 µM), 3.3%; in test [2] (setting [7]), -7%; in test [2] (setting [8]) it was -12%; in test [2] (at 50.0 µM) it was 16.1%. Besides, the growth inhibition is -6% in test [3] (setting [7]); -5% in test [3] (setting [8]); -18.4% in test [3] (at 50.0 µM); -23% in test [4] (setting [7]); -24% in test [4] (setting [8]); 50.5% in test [4] (at 50.0 µM). Also, the growth inhibition was -6% in test [5] (setting [7]); 9% in test [5] (setting [8]); -8.25% in test [5] (at 50.0 µM); -4% in test [6] (setting [7]); -11% in test [6] (setting [8]); 29.3% in test [6] (at 50.0 µM).
For the compound `COc1cc(C2C(Cl)C(=O)N2NC(=O)c2ccc(NC(C)=O)cc2)cc(OC)c1OC` (stereo not given), the growth inhibition in test [1] (setting [7]) is 1%; in test [1] (setting [8]) it was -16%; in test [1] (at 50.0 µM) it was -8.6%; in test [2] (setting [7]), -9%; in test [2] (setting [8]), -16%; in test [2] (at 50.0 µM), -10.1%. For the same compound, the growth inhibition in test [3] (setting [7]) was -9%; in test [3] (setting [8]), -7%; in test [3] (at 50.0 µM), 8.15%; in test [4] (setting [7]) it was -16%; in test [4] (setting [8]), -5%; in test [4] (at 50.0 µM), 19.1%. The growth inhibition in test [5] (setting [7]) is 3%; in test [5] (setting [8]), -2%; in test [5] (at 50.0 µM), -9.3%; in test [6] (setting [7]), -10%; in test [6] (setting [8]) it was 3%; in test [6] (at 50.0 µM), 12.3%.
In the case of `O=C1CSC(c2c[nH]c3ccccc23)N1c1cccc(Cl)c1` (stereo not given), the growth inhibition in test [1] (setting [7]) was 10%; in test [1] (setting [8]) it was 93% (active); in test [1] (at 50.0 µM), 85.8% (active); in test [2] (setting [7]), 8%; in test [2] (setting [8]), 97% (active); in test [2] (at 50.0 µM), 87.7% (active). In addition, the growth inhibition in test [3] (setting [7]) was 16%; in test [3] (setting [8]), 87% (active); in test [3] (at 50.0 µM), 87.3% (active); in test [4] (setting [7]) it was 6%; in test [4] (setting [8]) it was 95% (active); in test [4] (at 50.0 µM), 87% (active). Besides, the growth inhibition was 16% in test [5] (setting [7]); 97% (active) in test [5] (setting [8]); 88.5% (active) in test [5] (at 50.0 µM); -5% in test [6] (setting [7]); 97% (active) in test [6] (setting [8]); 84.5% (active) in test [6] (at 50.0 µM).
With `O=C(/C=C/c1ccccc1)CCN1CCOCC1`, the growth inhibition in test [1] (setting [7]) is 21%; in test [1] (setting [8]), 99% (active); in test [1] (at 50.0 µM), 91.3% (active); in test [2] (setting [7]), 26%; in test [2] (setting [8]), 99% (active); in test [2] (at 50.0 µM) it was 85.3% (active). Moreover, the growth inhibition in test [3] (setting [7]) is 22%; in test [3] (setting [8]), 100% (active); in test [3] (at 50.0 µM), 86.5% (active); in test [4] (setting [7]), 0%; in test [4] (setting [8]), 84% (active); in test [4] (at 50.0 µM), 88.7% (active). Further, the growth inhibition in test [5] (setting [7]) was 35%; in test [5] (setting [8]), 100% (active); in test [5] (at 50.0 µM) it was 88.8% (active); in test [6] (setting [7]), 32%; in test [6] (setting [8]), 99% (active); in test [6] (at 50.0 µM) it was 84.7% (active).
For the compound `CCCCCCCSCc1nc2ccccc2c(C)[n+]1[O-]`, the growth inhibition in test [1] (setting [7]) is 2%; in test [1] (setting [8]), 99% (active); in test [1] (at 50.0 µM) it was 96.7% (active); in test [2] (setting [7]) it was 3%; in test [2] (setting [8]), 98% (active); in test [2] (at 50.0 µM) it was 95.8% (active). Besides, the growth inhibition in test [3] (setting [7]) was 0%; in test [3] (setting [8]), 98% (active); in test [3] (at 50.0 µM), 95.8% (active); in test [4] (setting [7]), -3%; in test [4] (setting [8]), 98% (active); in test [4] (at 50.0 µM), 94.8% (active). For the same compound, the growth inhibition was -2% in test [5] (setting [7]); 99% (active) in test [5] (setting [8]); 98% (active) in test [5] (at 50.0 µM); 3% in test [6] (setting [7]); 98% (active) in test [6] (setting [8]); 97.5% (active) in test [6] (at 50.0 µM).
As to `CCCCCCCC/C(C=O)=C\c1ccccc1`, the growth inhibition is -3% in test [1] (setting [7]); -25% in test [1] (setting [8]); 77.8% (active) in test [1] (at 50.0 µM); -21% in test [2] (setting [7]); -2% in test [2] (setting [8]); 72.8% (active) in test [2] (at 50.0 µM). Also, the growth inhibition in test [3] (setting [7]) was -3%; in test [3] (setting [8]), 3%; in test [3] (at 50.0 µM), 78.2% (active); in test [4] (setting [7]), -1%; in test [4] (setting [8]), 7%; in test [4] (at 50.0 µM), 45%. For the same compound, the growth inhibition in test [5] (setting [7]) is -11%; in test [5] (setting [8]), -19%; in test [5] (at 50.0 µM) it was 64.8%; in test [6] (setting [7]), -3%; in test [6] (setting [8]), -13%; in test [6] (at 50.0 µM) it was 77.9% (active).
Consider `[O-]c1c2cc(-[n+]3c(-c4ccccc4)cc(-c4ccccc4)cc3-c3ccccc3)cc1CO[C@@H](c1ccccc1)[C@H](c1ccccc1)OCCOCCO[C@@H](c1ccccc1)[C@H](c1ccccc1)OC2`, for which the growth inhibition in test [1] (setting [7]) is 97% (active); in test [1] (setting [8]), 95% (active); in test [1] (at 50.0 µM), 87.5% (active); in test [2] (setting [7]), 98% (active); in test [2] (setting [8]), 95% (active); in test [2] (at 50.0 µM), 91.4% (active). The growth inhibition in test [3] (setting [7]) is 98% (active); in test [3] (setting [8]), 97% (active); in test [3] (at 50.0 µM), 88.4% (active); in test [4] (setting [7]) it was 95% (active); in test [4] (setting [8]) it was 97% (active); in test [4] (at 50.0 µM) it was 88.6% (active). The growth inhibition is 97% (active) in test [5] (setting [7]); 72% (active) in test [5] (setting [8]); 89% (active) in test [5] (at 50.0 µM); 98% (active) in test [6] (setting [7]); 94% (active) in test [6] (setting [8]); 29.6% in test [6] (at 50.0 µM).
`O=C(c1ccc(OCC(O)CN2CCN(c3ccccc3)CC2)cc1)c1cc2ccccc2c2ccccc12` (stereo not given): the growth inhibition in test [1] (setting [7]) is 13%; in test [1] (setting [8]), 85% (active); in test [1] (at 50.0 µM), 61%; in test [2] (setting [7]), 12%; in test [2] (setting [8]) it was 78% (active); in test [2] (at 50.0 µM), 82.8% (active). For the same compound, the growth inhibition in test [3] (setting [7]) was 17%; in test [3] (setting [8]), 49%; in test [3] (at 50.0 µM), 44.6%; in test [4] (setting [7]) it was 3%; in test [4] (setting [8]), 80% (active); in test [4] (at 50.0 µM), 91.5% (active). The growth inhibition was 10% in test [5] (setting [7]); 91% (active) in test [5] (setting [8]); 89.3% (active) in test [5] (at 50.0 µM); 9% in test [6] (setting [7]); 87% (active) in test [6] (setting [8]); 96.2% (active) in test [6] (at 50.0 µM).
As to `COc1ccc2c(N3CCN(C(=O)C(Cl)(Cl)Cl)CC3)cc(C)nc2c1`, the growth inhibition in test [1] (setting [7]) is 2%; in test [1] (setting [8]) it was 4%; in test [1] (at 50.0 µM), 2.05%; in test [2] (setting [7]), 1%; in test [2] (setting [8]) it was 0%; in test [2] (at 50.0 µM) it was 0.2%. The growth inhibition is 1% in test [3] (setting [7]); 0% in test [3] (setting [8]); -24.6% in test [3] (at 50.0 µM); 0% in test [4] (setting [7]); 0% in test [4] (setting [8]); -2.9% in test [4] (at 50.0 µM). In addition, the growth inhibition in test [5] (setting [7]) is 0%; in test [5] (setting [8]) it was 7%; in test [5] (at 50.0 µM), -0.5%; in test [6] (setting [7]), 3%; in test [6] (setting [8]), 4%; in test [6] (at 50.0 µM) it was 2.75%.
